PubChem BioAssay AID449762 (Southern Research Specialized Biocontainment Screening …, 2010)
The campaign covered roughly 330,000 compounds. About 1,900 (0.58%) were called active. Another 4% or so got no clear call; they are omitted. Not all results are given here. Potency and affinity values are given separately. A number with no mark means an inactive call. Rule as the data show it: inconclusive = inhibition above about 70% without an active follow-up result; inactive = below that.

Assay: M. tuberculosis growth inhibition, HTS (AID 449762);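 also: bacterial growth assessed after seven days of incubation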
Conditions: M. tuberculosis H37Rv growth inhibition, 7H9 media; at 25 µM; active compounds read high

Compound | inhibition [%]
CCCCc1nc2cc(C(=O)NCc3nccn3CC)ccc2o1 | -0.01
O=C(NC(=S)NCCO)c1sc2ccccc2c1Cl | -1.03
O=C(NNC(=S)NC1CCCCC1)c1sc2ccccc2c1Cl | 4.12
COC(=O)C1CCN(C(=O)COC(=O)c2cc(-c3cccs3)nn2-c2ccccc2)CC1 | 68.6
NC(=O)COC(=O)c1cc(-c2cccs2)nn1-c1ccccc1 | 3.52
O=[P+](Cc1ccccc1)Cc1ccccc1 | 5.56
CCOc1cc2c(cc1OCC)-n1cccc1C(c1ccc(F)cc1)NC2 (stereo unspecified) | 4.18
CCOc1cc2c(cc1OCC)-n1cccc1C(c1ccc(OC)cc1)NC2 (stereo unspecified) | 12.2
CCN1CCN(C(C(=O)NC2CCCCC2)c2ccc(Cl)cc2)CC1 (stereo unspecified) | -6.43
Cc1cc(-c2ccc(C)c(S(=O)(=O)NCCCN3CCN(c4ccccc4)CC3)c2)on1 | 36.8
COc1ccc(-c2cc(C)no2)cc1S(=O)(=O)NCCCN1CCN(c2ccccc2)CC1 | 1.94
c1ccc2c(c1)nc1n2CCS1 | -2.74
COc1cc(C(=O)NNC(=O)c2ccc3ccccc3n2)cc(OC)c1OC | 5.84
COc1cccc(NC(=O)/C=C/c2ccccc2[N+](=O)[O-])c1 | -3.12
CCn1c2ccccc2c2nnc(SCCN3CCCCC3)nc21 | 5.94
CCN(CC)CCSc1nnc2c3ccccc3n(Cc3ccccc3)c2n1 | 3.52
CCOC(=O)C1(CC2CCCCO2)CCN(Cc2nc3ccccc3nc2C)CC1 (stereo unspecified) | 0.36
CCOC(=O)c1cccc(NC(=O)C2CCN(S(=O)(=O)c3cccs3)CC2)c1 | -3.98
CCN1CCN(C(=O)c2sc3ncnc(N4CCc5ccccc5C4)c3c2C)CC1 | 1.76
COCCCNC(=O)c1sc2ncnc(N3CCc4ccccc4C3)c2c1C | 22.6
O=C(NCCN1CCCCC1)c1ccc2c(c1)OCCO2 | 1.64
O=C(O)CCC(=O)N1CCN(c2nc(-c3ccccc3Cl)c3cc(Br)ccc3n2)CC1 | 8.23
O=C(O)CCCC(=O)N1CCN(c2nc(-c3ccccc3Cl)c3cc(Br)ccc3n2)CC1 | 2.83
Cc1ccc(N(C(=O)c2csnn2)C(C(=O)NC2CCCCC2)c2ccccn2)c(C)c1 (stereo unspecified) | -6.22
COc1cc(CC(=O)O)ccc1OCc1ccccc1 | -4.67
COc1ccc(N(CC(=O)NC2CCCCC2)C(=O)CNC(=O)c2cccs2)cc1OC | -4.95
